Screen size: about 310,000 compounds; about 14,000 (4.5%) showed an effect of 50% or more. The effect is printed as a negative number. The list comes from a sample in which strong results are over-represented; it also holds similar structures and randomly drawn compounds.
Molecular target: human ether-à-go-go-related gene (hERG) potassium channel (human, UniProt Q12809)
Assay: primary screen, population patch clamp on CHO cells stably expressing hERG; higher = less effect of the substance
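Further: peak tail current of the secondary pulse compared with the same well before compound.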

human ether-à-go-go-related gene (hERG) potassium channel, sequence (Q12809 whole entry, looked up): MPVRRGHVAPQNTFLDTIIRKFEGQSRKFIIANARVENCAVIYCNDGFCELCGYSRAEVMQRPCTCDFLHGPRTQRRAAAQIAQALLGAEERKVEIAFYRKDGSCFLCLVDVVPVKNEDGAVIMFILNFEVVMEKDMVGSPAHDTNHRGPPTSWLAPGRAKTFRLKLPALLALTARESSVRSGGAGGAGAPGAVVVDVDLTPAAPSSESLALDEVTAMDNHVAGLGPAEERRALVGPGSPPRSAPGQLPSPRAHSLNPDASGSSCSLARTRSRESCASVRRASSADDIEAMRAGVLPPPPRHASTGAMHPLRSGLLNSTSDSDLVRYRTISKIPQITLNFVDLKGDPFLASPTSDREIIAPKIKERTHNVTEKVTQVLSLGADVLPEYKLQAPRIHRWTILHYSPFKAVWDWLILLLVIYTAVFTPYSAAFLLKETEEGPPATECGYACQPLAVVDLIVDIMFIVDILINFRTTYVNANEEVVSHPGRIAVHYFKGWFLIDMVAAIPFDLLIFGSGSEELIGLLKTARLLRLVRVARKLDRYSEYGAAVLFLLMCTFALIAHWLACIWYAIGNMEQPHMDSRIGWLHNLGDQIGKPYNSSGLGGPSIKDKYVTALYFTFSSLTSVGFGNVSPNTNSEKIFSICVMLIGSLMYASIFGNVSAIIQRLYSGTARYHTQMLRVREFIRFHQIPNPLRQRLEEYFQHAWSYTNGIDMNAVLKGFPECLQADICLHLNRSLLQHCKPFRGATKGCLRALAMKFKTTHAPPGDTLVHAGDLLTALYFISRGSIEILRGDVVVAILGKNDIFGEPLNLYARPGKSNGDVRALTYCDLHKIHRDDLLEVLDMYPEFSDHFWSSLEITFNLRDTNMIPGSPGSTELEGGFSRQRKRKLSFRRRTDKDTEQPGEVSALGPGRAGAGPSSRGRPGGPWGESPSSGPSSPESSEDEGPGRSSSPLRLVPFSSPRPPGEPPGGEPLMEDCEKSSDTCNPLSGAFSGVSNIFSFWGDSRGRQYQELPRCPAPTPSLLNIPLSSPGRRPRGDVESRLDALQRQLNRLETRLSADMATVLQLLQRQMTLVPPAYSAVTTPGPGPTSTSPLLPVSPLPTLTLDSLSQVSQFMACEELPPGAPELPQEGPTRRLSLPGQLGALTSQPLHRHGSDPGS

Compared with `Cn1c(SC2CCCCC2=O)nnc1-c1ccccc1F` (stereo not drawn), `O=C(COc1coc(CN2CCN(c3ccccc3F)CC2)cc1=O)NC1CCCCC1` is lower in “hERG current change (%, negative = inhibition) at 10uM” value: 9.45% for the first, -21.6% for the second.

First: Cc1cc(C)cc(OCC(=O)O/N=C(\N)c2ccccn2)c1
Second: COc1ccc(OCC(=O)NS(=O)(=O)c2ccccc2)cc1
The “hERG current change (%, negative = inhibition) at 10uM” value of the first is lower: -6.54% for the first, 15.3% for the second.

First: O=c1ccc(-c2ccc(S(=O)(=O)N3CCN(c4cccc(Cl)c4)CC3)o2)n[nH]1
Second: COC(=O)c1ccc(N2CCN(S(=O)(=O)c3ccc(Br)cc3)CC2)c([N+](=O)[O-])c1
The “hERG current change (%, negative = inhibition) at 10uM” value of the first is lower: 10% for the first, 10.6% for the second.

Going from `O=C(Nc1cc(S(=O)(=O)N2CCOCC2)ccc1N1CCOCC1)C1CCCO1` (stereo not drawn) to `O=C(CN1CCN(C(=O)c2ccco2)CC1)Nc1ccc(Cl)c(S(=O)(=O)N2CCOCC2)c1`, the “hERG current change (%, negative = inhibition) at 10uM” value falls from -3.99% to -25.6%.

First: O=C(CN1CCN(C(=O)c2ccco2)CC1)NCc1ccc(Cl)cc1
Second: O=C(c1ccco1)N1CCN(Cc2ccc(Cl)cc2)CC1
The “hERG current change (%, negative = inhibition) at 10uM” value of the first is lower: -64.4% for the first, -14% for the second.

Going from `O=C(CN1CCN(C(=O)c2ccco2)CC1)Nc1ccc(Cl)c(C(F)(F)F)c1` to `O=C(CN1CCN(C(=O)c2ccco2)CC1)Nc1cc(C(F)(F)F)ccc1Cl`, the “hERG current change (%, negative = inhibition) at 10uM” value rises from -67.1% to -63.6%.

First: Cc1cc(Cl)ccc1NC(=S)N1CCN(C(=O)c2ccco2)CC1
Second: Cc1cc(Cl)ccc1NC(=O)CN1CCN(C(=O)c2ccco2)CC1
The “hERG current change (%, negative = inhibition) at 10uM” value of the first is higher: -8.95% for the first, -73.6% for the second.

Compared with `Cc1ccc(NC(=O)CN2CCN(C(=O)c3ccco3)CC2)cc1`, `Cc1ccccc1NC(=O)CN1CCN(C(=O)c2ccco2)CC1` is lower in “hERG current change (%, negative = inhibition) at 10uM” value: -3.01% for the first, -29.4% for the second.

First: O=C(CN1CCN(C(=O)c2ccco2)CC1)Nc1ccc(F)cc1F
Second: O=C(CN1CCN(C(=O)c2ccco2)CC1)Nc1cc(Cl)ccc1Cl
The “hERG current change (%, negative = inhibition) at 10uM” value of the first is higher: -49.6% for the first, -60.1% for the second.

Going from `O=C(NCc1ccc(Cl)cc1)C1CCN(C(=O)c2ccco2)CC1` to `O=C(CNC(=O)c1ccco1)Nc1ccc(OC(F)F)cc1`, the “hERG current change (%, negative = inhibition) at 10uM” value rises from -41.4% to 19.6%.

First: COc1ccc2c(-c3ccccc3)cc(SCC(=O)N(C)C)nc2c1
Second: Cc1c(-c2ccccc2)cn2c1-c1ccc(C)n1CC2
The “hERG current change (%, negative = inhibition) at 10uM” value of the first is lower: -22.9% for the first, -0.42% for the second.

First: C=CCNC(=O)c1oc2ccc(S(=O)(=O)N3CCC4(CC3)OCCO4)cc2c1C
Second: COC(=O)c1ccc(N2CCN(S(=O)(=O)c3ccc(C)cc3)CC2)c([N+](=O)[O-])c1
The “hERG current change (%, negative = inhibition) at 10uM” value of the first is lower: 0.761% for the first, 4.78% for the second.

Going from `CC(OC(=O)/C=C/c1ccco1)C(=O)Nc1cccc([N+](=O)[O-])c1` (stereo not drawn) to `CCOc1ccc(NC(=O)/C=C/c2ccccc2)c([N+](=O)[O-])c1`, the “hERG current change (%, negative = inhibition) at 10uM” value falls from 6.57% to -5.94%.

Compared with `Cc1ccc(-n2nc3c(=O)n(CC(=O)NC(C)CCc4ccccc4)nc(C)c3c2C)cc1` (stereo not drawn), `CCC1(C)Cc2c(sc3nnn(CC(=O)Nc4cccc5ccccc45)c(=O)c23)CO1` (stereo not drawn) is lower in “hERG current change (%, negative = inhibition) at 10uM” value: 6.77% for the first, 3.09% for the second.

First: COc1cc(/C=C2\C(=N)N3N=C(S(C)(=O)=O)SC3=NC2=O)ccc1OS(=O)(=O)c1ccc(C)cc1
Second: COc1ccc(CCNC(=O)c2nnc(CS(=O)(=O)c3ccccc3)o2)cc1OC
The “hERG current change (%, negative = inhibition) at 10uM” value of the first is higher: 6.9% for the first, -6.44% for the second.

First: NC(=O)c1ccc(NC(=O)COc2ccc(-n3cnnn3)cc2)cc1
Second: CCOC(=O)c1ccc(NC(=O)C2CCN(S(=O)(=O)c3c(C)nn(C)c3C)CC2)cc1
The “hERG current change (%, negative = inhibition) at 10uM” value of the first is higher: -4.26% for the first, -28.3% for the second.

Compared with `CCc1ccc(-c2cc(C)no2)cc1S(=O)(=O)Nc1cc(C)on1`, `CCC1(C)Cc2c(sc3nnn(CC(=O)Nc4ccccc4C)c(=O)c23)CO1` (stereo not drawn) is lower in “hERG current change (%, negative = inhibition) at 10uM” value: 10.3% for the first, -58.4% for the second.

Compared with `O=C(CN1CCOCC1)Nc1cc(C(F)(F)F)ccc1Cl`, `O=C(CN1CCCC1)Nc1cc(C(F)(F)F)ccc1Cl` is higher in “hERG current change (%, negative = inhibition) at 10uM” value: -0.356% for the first, 2.22% for the second.

First: COc1ccccc1N1C(=O)CC(Sc2ccccc2N)C1=O (stereo not drawn)
Second: CCOC(=O)N1CC(=O)Nc2ccc(Br)cc2C1c1ccccc1 (stereo not drawn)
The “hERG current change (%, negative = inhibition) at 10uM” value of the first is higher: 0.966% for the first, -24.4% for the second.

First: COC(=O)c1ccc(N2CCN(C)CC2)c([N+](=O)[O-])c1
Second: CN1CCN(c2ccc(C(N)=O)cc2[N+](=O)[O-])CC1
The “hERG current change (%, negative = inhibition) at 10uM” value of the first is lower: -63.4% for the first, 7.57% for the second.

Compared with `COC(=O)c1ccc(N2CCc3ccccc32)c([N+](=O)[O-])c1`, `CN1CCN(c2ccc(C(=O)c3ccccc3)cc2[N+](=O)[O-])CC1` is lower in “hERG current change (%, negative = inhibition) at 10uM” value: 10.5% for the first, -53.1% for the second.

Compared with `COC(=O)c1ccc(N2CCN(CC(=O)c3ccc(C)cc3)CC2)c([N+](=O)[O-])c1`, `COC(=O)c1ccc(N2CCN(CC(=O)c3ccc(-c4ccccc4)cc3)CC2)c([N+](=O)[O-])c1` is higher in “hERG current change (%, negative = inhibition) at 10uM” value: -65% for the first, 8.75% for the second.

Compared with `COC(=O)c1ccc(N2CCN(C(=O)C3CC3)CC2)c([N+](=O)[O-])c1`, `CN1CCN(c2ccc(C(=O)NC3CCCCC3)cc2[N+](=O)[O-])CC1` is lower in “hERG current change (%, negative = inhibition) at 10uM” value: -7.61% for the first, -9.83% for the second.

First: CN1CCN(c2ccccc2NC(=O)c2ccc(N3CCCC3)c([N+](=O)[O-])c2)CC1
Second: O=C(O)c1ccccc1C(=O)c1ccc(N2CCCC2)c([N+](=O)[O-])c1
The “hERG current change (%, negative = inhibition) at 10uM” value of the first is lower: -48.5% for the first, 13.8% for the second.

Going from `CN1CCN(c2ccc(C(=O)c3ccc(Br)cc3)cc2[N+](=O)[O-])CC1` to `Cc1ccc(C(=O)c2ccc(N3CCN(C)CC3)c([N+](=O)[O-])c2)cc1`, the “hERG current change (%, negative = inhibition) at 10uM” value rises from -72.1% to -68.8%.

First: O=C(NCc1cccs1)c1cc2c(s1)CS(=O)(=O)C2
Second: Cc1ccccc1NC(=O)Cn1nnc2sc3c(c2c1=O)CC(C)(C)OC3
The “hERG current change (%, negative = inhibition) at 10uM” value of the first is higher: -0.732% for the first, -35.2% for the second.

Compared with `O=C(N/N=C/c1c[nH]c2ccccc12)C1CC1c1ccccc1` (stereo not drawn), `O=C1CN(C(=O)c2ccccc2[N+](=O)[O-])C(c2ccccc2)c2cc(Br)ccc2N1` (stereo not drawn) is lower in “hERG current change (%, negative = inhibition) at 10uM” value: -4.47% for the first, -66.5% for the second.

First: COC(=O)c1cc(C(=O)OC)n(Cc2ccc(F)cc2)n1
Second: COc1ccccc1C(=O)NCCC(=O)NCC(c1ccccc1OC)N1CCCC1 (stereo not drawn)
The “hERG current change (%, negative = inhibition) at 10uM” value of the first is lower: -12.9% for the first, 29.8% for the second.

Going from `O=C(O)c1cccc(N(CCO)CCO)c1` to `CCCOC(=O)c1cccc(NC(=O)C(C)(C)C)c1`, the “hERG current change (%, negative = inhibition) at 10uM” value rises from -1.13% to 1.43%.

Compared with `CC(C)COP(=O)(c1ccc(N(C)C)cc1)C(O)c1ccc(Br)cc1` (stereo not drawn), `COC(=O)CN1C(=O)Nc2ccc(Br)cc2C1c1ccccc1` (stereo not drawn) is lower in “hERG current change (%, negative = inhibition) at 10uM” value: 8.63% for the first, -14.6% for the second.

Going from `COc1ccc(-c2nnc(SCC(=O)N(C)C3CCS(=O)(=O)C3)n2N)cc1OC` (stereo not drawn) to `CCOC(=O)CN1C(=O)Nc2ccc(Br)cc2C1c1ccccc1` (stereo not drawn), the “hERG current change (%, negative = inhibition) at 10uM” value falls from 19.8% to -56.7%.

Compared with `O=C(CN1C(=O)/C(=C\c2ccc(C(F)(F)F)cc2)Sc2ccccc21)NCc1ccco1`, `O=C1CN(C(=O)c2ccccc2F)C(c2ccc(F)cc2)c2cc(Br)ccc2N1` (stereo not drawn) is lower in “hERG current change (%, negative = inhibition) at 10uM” value: -5.39% for the first, -23% for the second.

First: Cc1cc(=O)[nH]c(N/N=C/C(C)c2ccccc2)n1 (stereo not drawn)
Second: CCC(CC)C(=O)N1CC(=O)Nc2ccc(F)cc2C1c1ccccc1 (stereo not drawn)
The “hERG current change (%, negative = inhibition) at 10uM” value of the first is higher: 7.54% for the first, -11.4% for the second.

Going from `CCc1cccc(CC)c1NC(=O)C1SC(=Nc2ccccc2C)C(c2nc3ccccc3s2)=C1N` (stereo not drawn) to `Cc1ccc2c(c1)C(c1ccccc1)N(C(=O)c1ccccc1[N+](=O)[O-])CC(=O)N2` (stereo not drawn), the “hERG current change (%, negative = inhibition) at 10uM” value falls from 29.1% to -40.5%.

Going from `Cc1ccc(OC(=O)c2ccc(N3CCOCC3)c([N+](=O)[O-])c2)cc1` to `O=C1CN(C(=O)CCN2CCOCC2)C(c2ccccc2)c2cc(Br)ccc2N1` (stereo not drawn), the “hERG current change (%, negative = inhibition) at 10uM” value falls from -4.31% to -60.5%.

Compared with `CN1/C(=C\C(=O)COC(=O)C2COc3ccccc3O2)C(C)(C)c2ccccc21` (stereo not drawn), `CCC(CC)C(=O)N1CC(=O)Nc2ccc(C)cc2C1c1ccccc1` (stereo not drawn) is lower in “hERG current change (%, negative = inhibition) at 10uM” value: 9.13% for the first, -38.1% for the second.

First: CCCCn1c(N)c(N(CCC(C)C)C(=O)C(C)N2C(=O)c3ccccc3C2=O)c(=O)[nH]c1=O (stereo not drawn)
Second: CCC(CC)C(=O)N1CC(=O)Nc2ccc(Br)cc2C1c1ccccc1 (stereo not drawn)
The “hERG current change (%, negative = inhibition) at 10uM” value of the first is higher: 8.31% for the first, -73.5% for the second.

Compared with `O=C(O)CN1C(=O)Nc2ccc(Br)cc2C1c1ccccc1` (stereo not drawn), `CCC(=O)N1CC(=O)Nc2ccc(Br)cc2C1c1ccccc1` (stereo not drawn) is lower in “hERG current change (%, negative = inhibition) at 10uM” value: -3.51% for the first, -11.6% for the second.

Compared with `O=C1CN(C(=O)CN2CCCCC2)C(c2ccccc2)c2cc(Br)ccc2N1` (stereo not drawn), `O=C1CN(C(=O)CN2CCCC2)C(c2ccccc2)c2cc(Br)ccc2N1` (stereo not drawn) is higher in “hERG current change (%, negative = inhibition) at 10uM” value: -66.5% for the first, -46.6% for the second.

First: O=C1CN(C(=O)CN2CCOCC2)C(c2ccccc2)c2cc(Br)ccc2N1 (stereo not drawn)
Second: O=C(Nc1ccncc1)C1CCN(S(=O)(=O)c2ccccc2)CC1
The “hERG current change (%, negative = inhibition) at 10uM” value of the first is lower: -32.3% for the first, 3.04% for the second.

Compared with `CCOC(=O)C1C(=O)CC(C)(O)C(C(=O)OCC)C1c1ccc([N+](=O)[O-])cc1` (stereo not drawn), `Cc1c(C(=O)N/N=C/c2ccoc2)cccc1[N+](=O)[O-]` is higher in “hERG current change (%, negative = inhibition) at 10uM” value: -8.06% for the first, 9.67% for the second.

Going from `FC(F)(F)c1nc(-c2ccncc2)ncc1-c1nnnn1-c1ccccc1` to `O=C(Nc1cccc(C(F)(F)F)c1)c1cc[n+]([O-])cc1`, the “hERG current change (%, negative = inhibition) at 10uM” value rises from -0.18% to 21.2%.
